# Hits are enriched below; roughly 21% of the tested compounds scored in any of these assays.
# Giardia FBPA inh – inhibitors of Giardia lamblia fructose-1,6-bisphosphate aldolase; AID 2451; purified Giardia FBPA; Potency, µM (top dose mostly 59.6 µM), usual class: inhibitors; A8B2U2; 290,000 tested, 0.71% active; note: nearly all actives have a fitted effect of over 55% in size
# Target sequence (A8B2U2 whole entry, looked up): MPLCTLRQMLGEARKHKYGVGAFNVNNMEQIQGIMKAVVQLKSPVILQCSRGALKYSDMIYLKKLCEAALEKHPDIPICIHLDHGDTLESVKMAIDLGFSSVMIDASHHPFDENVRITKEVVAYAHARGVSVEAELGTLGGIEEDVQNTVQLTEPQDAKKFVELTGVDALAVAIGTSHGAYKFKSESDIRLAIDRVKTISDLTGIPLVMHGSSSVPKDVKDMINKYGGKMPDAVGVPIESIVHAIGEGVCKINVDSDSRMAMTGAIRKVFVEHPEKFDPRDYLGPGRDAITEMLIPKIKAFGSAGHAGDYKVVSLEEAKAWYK
#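 40 nM FBPA preincubated 10 min at RT with compound (up to 57.5 uM final), then substrate plus GAPDH/TPI/NAD/arsenate coupling and diaphorase/resazurin added. Fluorescence read after 20 min at RT, 525/598 nm.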
# Cycloheximide cs – counter-screen for Shiga toxin inhibitors: cycloheximide protein synthesis inhibition; cell reporter, cycloheximide protein synthesis inhibition counterscreen; max response, %; 300,000 tested, 12% active; AID 2314; in the data active = max response mostly above about 13%, no sharp cut-off; inactive = mostly below about 14%; note: read at 38.3 µM for the half of the compounds with a filed dose
# NS1 function inh – influenza NS1 inhibition | AID 2326 | Potency, µM (titrated, usually from 46.1 µM) | 270,000 tested, 0.4% active; calls by dose curve; note: actives are rising curves; nearly all actives have a fitted effect of over 50% in size
#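 A cell-based growth assay was used: compounds that relieve NS1-induced slow growth of budding yeast raise OD600. Assay medium was yeast nitrogen base with ammonium sulphate and -URA supplement, pH 6.0, with 2% galactose.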
# Pf growth 96h – P. falciparum growth inhibition at 96 hour, primary screen for plastid delayed-death inhibitors; P. falciparum luciferase reporter growth, 96 h; Potency, µM (highest dose often 28.7 µM), most hits filed as inhibitors; 320,000 tested, 6.9% active; AID 504834
#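 Two parasite generations (96 h, 37 C, 5% CO2) of compound exposure in infected erythrocytes (0.05% parasitemia, 2% hematocrit). Luciferase-reporter P. falciparum; decreased luminescence indicates inhibited growth, aimed at apicoplast-acting delayed death.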
# Shiga inhibitor – inhibitors of Shiga toxin in Vero cells; Vero cells, Shiga toxin protein synthesis inhibition reporter; inhibition, % at 38.7 µM; 290,000 tested, 9.2% active; AID 2315; in the data active = inhibition mostly above about 28%, no sharp cut-off; inactive = mostly below about 43%
# Pf growth 48h – inhibits P. falciparum growth in the first generation, 48 h. P. falciparum luciferase growth in erythrocytes, 48 h. 310,000 tested, 5.9% active. Potency, µM (series often up to 28.7 µM), hits mostly inhibitors
#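 Compounds are pin-transferred into medium, infected erythrocytes (2% hematocrit, 0.1% parasitemia final) are added, and plates sit one parasite generation at 37 C in 5% CO2. Detection reagent is then added and luminescence measured.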
# A number is an active result; n = inactive; u = inconclusive; x = no result given; + = active, no number; [ ] = dose if it differs, or a comment. Unless noted, calls come from the whole dose curve; as a rule, active = well fitted curve in the direction sought with a large enough effect; inconclusive = small, poorly fitted or top-dose-only effect, or another doubt; inactive = no such curve, though single readings can be large; an effect the other way counts as inactive or inconclusive.
SMILES,Giardia FBPA inh,Cycloheximide cs,NS1 function inh,Pf growth 96h,Shiga inhibitor,Pf growth 48h
Cc1cc(COc2ccccc2OCc2cc(C)no2)on1,n,n,n,x,n,n
CC1CCCCC12NC(=O)N(CC(=O)N1CCN(C(=O)c3ccco3)CC1)C2=O (stereo not given),x,x,x,n,x,n
Cc1cc(C)c2nc(NCc3ccccc3O)sc2c1,n,22.0,n,n,113.9,n[0.00184 µM]
COCCNc1c2c(c(C#N)c3nc4ccccc4n13)CCCC2,n,n,x,u,n,1.7µM
CN1CCc2c(C#N)c(N3CCCCC3)nc(NCc3ccccc3)c2C1,u,n,n,2.3µM,n,u
COc1cc(O)c2c(=O)c(-c3ccc(O[C@@H]4O[C@H](CO)[C@@H](O)[C@H](O)[C@H]4O)cc3)coc2c1,n,39,n,n,111,n
Cc1ccc(Nc2nc3ccccc3nc2-n2nc(C)cc2C)cc1,n,n,n,n,n,n
CCOc1ccc(OCC)c(NC(=O)CN2CCN(c3cccc(C)c3)CC2)c1,n,n,n,n,n,13µM
CCCCCCCn1c(=N)n(CC(O)c2ccco2)c2ccccc21 (stereo not given),n,n,n,u,n,4.15µM
Cc1noc(C)c1C(=O)N1CCC2(CCCN(C(=O)NC(C)C)C2)CC1,n,x,x,x,x,x
COc1ccc(C(=O)N/N=C(\C)CC(=O)NC2CCCCC2)c(OC)c1,x,n,n,n,n,n
CC(C)CNC(=O)CSc1nc(-c2cccs2)cc(C(F)(F)F)n1,n,n,n,n,n,u
CC(C)Cc1ccc(S(=O)(=O)N2CCN(c3ccccn3)CC2)cc1,n,n,n,n,n,n
Cc1ccc(C)c(NC(=O)C(Sc2nc3ccccc3c(=O)n2CC(C)C)c2ccccc2)c1 (stereo not given),n,n,n,2.6µM,n,3.7µM
CC(=O)c1cccc(NC(=O)NC(C)c2ccncc2)c1 (stereo not given),n,n,n,x,n,n
O=P1(O)OP(=O)(O)OP(=O)(O)O1.[Al],n,n,x,x,n,x
Cc1cc(C)c(C)c(S(=O)(=O)N2CCN(c3ccccn3)CC2)c1C,n,n,n,n,n,n
COc1cc(Cl)ccc1OCc1cc(C(=O)N2CCC(N(C)C)C2)no1 (stereo not given),n,n,n,u,n,n
COc1ccc(Nc2nc(CC(C)=O)ns2)cc1,n,27,n,2.6µM,68,n
CC(C)CC(=O)Nc1cc2c3c(c1)C(C)C(=O)N3CCC2 (stereo not given),n,n,n,n,n,n
CSc1nnc(-c2ccco2)c(-c2ccco2)n1,3.5µM,n,n,n,n,n
CC(C)CCn1c(=O)c(C(=O)NCc2ccc3c(c2)OCO3)c(O)c2ccccc21,n,n,u,u,n,5.9µM
CCOC(=O)c1ccc(OS(=O)(=O)c2ccccc2)c(OC)c1,n,50,n,n,+,n
Cc1ccc(-c2cc(C(=O)NCc3ccco3)c3ccccc3n2)s1,n,9.3,n,n,n,n
O=C(CSc1nnc(-c2cccs2)n1C1CC1)NCC1CCCO1 (stereo not given),x,x,x,n,x,n
SMILES,Giardia FBPA inh,Cycloheximide cs,NS1 function inh,Pf growth 96h,Shiga inhibitor,Pf growth 48h
CCn1c(C)cc(O)c(C(=O)Nc2cccc(Cl)c2)c1=O,x,n,n,n,n,u
COc1cc(N2CCCC2)c(OC)cc1/C=C(/C#N)c1cccc(F)c1,n,n,n,x,n,10µM
O=C(CN1C(=O)c2ccccc2C1=O)Nc1sc2c(c1C(=O)NCc1ccco1)CCCC2,n,n,n,n,n,n
O=C(c1ccc2ncsc2c1)N1CCCCC1,x,n,u,n,n,n
Cc1oc(-c2ccccc2F)nc1CS(=O)(=O)CC(=O)N1CCOCC1,n,n,n,9.28µM,n,n
CCOc1ccc(NS(=O)(=O)c2ccc3[nH]cc(C(=O)NCC4CCCO4)c(=O)c3c2)cc1 (stereo not given),n,n,n,0.0294µM,n,n
CC(Oc1ccc2c(-c3ccccc3)cc(=O)oc2c1)C(=O)O (stereo not given),n,n,n,n,n,n
CCN(c1ccccc1)S(=O)(=O)c1ccc(F)cc1C,n,n,n,x,n,n

# High-throughput results as filed in PubChem.
